# From the supplement of paper PMC4022240
# ± gives the standard deviation.
# T1: HaloTag-ATRX ADD domain (163-292)
# T1 chain: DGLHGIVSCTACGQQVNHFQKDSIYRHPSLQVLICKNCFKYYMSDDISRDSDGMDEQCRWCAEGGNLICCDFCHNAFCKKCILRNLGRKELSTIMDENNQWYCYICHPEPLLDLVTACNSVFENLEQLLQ
# Legend:
# Test in all cases: peptide microarray binding signal (635 nm), min-max normalized on array (fraction of array maximum); higher = stronger binding
# Conditions in all cases: peptide region: H4 16-28
# [1] = biological target: T1, HaloTag-ATRX ADD domain (163-292)
# Procedure, shortened: (§1)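 Within each library, mean intensities of triplicate spots were min-max scaled to give the binding signal. The spots were histone 13-mer peptide–cellulose conjugates on nitrocellulose with a Cy3 tracer, blocked overnight at 4°C. They were then probed for 1 h at 4°C using biotin-labelled HaloTag reader fusions (10 nM to 1 μM) with streptavidin-Alexa Fluor 647 or rabbit histone antibodies (1:10,000 to 1:2,000) with anti-rabbit Alexa 647, and scanned at 635 nm for signal and 532 nm for misprints on an Axon GenePix 4000B.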
# [2] = biological target: HaloTag-ING2 PHD (mouse Ing2 200-280)
# Procedure, shortened: as §1
# [3] = biological target: anti-H3K4me3 antibody ab8580
# Procedure, shortened: as §1
# [4] = biological target: anti-H3K9me3 antibody ab8898
# Procedure, shortened: as §1
# [5] = peptide modifications: H4R19me2s H4K20me2, binder concentration: 1:2,000 dilution
# [6] = peptide modifications: H4R19me2s H4K20me2, binder concentration: 1:10,000 dilution
# [7] = peptide modifications: H4R19me2s H4K20me1, binder concentration: 1:2,000 dilution
# [8] = peptide modifications: H4R19me2s H4K20me1, binder concentration: 1:10,000 dilution
# [9] = peptide modifications: H4R19cit H4K20me3, binder concentration: 1:2,000 dilution
# [10] = peptide modifications: H4R19cit H4K20me3, binder concentration: 1:10,000 dilution
# [11] = peptide modifications: H4R19me1, binder concentration: 1:2,000 dilution
# [12] = peptide modifications: H4R19cit, binder concentration: 1:2,000 dilution
# [13] = peptide modifications: H4R19me1 H4K20me2, binder concentration: 1:2,000 dilution
# [14] = peptide modifications: H4R19me1 H4K20me2, binder concentration: 1:10,000 dilution
binder,measurement,setting,value
KRHRKVLRDNIQG [H4 16-28 K R H Rme2s Kme2 V L R D N I Q G],peptide microarray binding signal,"[1]; peptide modifications: H4R19me2s H4K20me2, binder concentration: 50 nM",0.003511 ± 2.9e-05
same,peptide microarray binding signal,"[1]; peptide modifications: H4R19me2s H4K20me2, binder concentration: 500 nM",0.00548 ± 0.00047
same,peptide microarray binding signal,"[2]; peptide modifications: H4R19me2s H4K20me2, binder concentration: 10 nM",0.00937 ± 0.00061
same,peptide microarray binding signal,"[2]; peptide modifications: H4R19me2s H4K20me2, binder concentration: 100 nM",0.0138 ± 0.0027
same,peptide microarray binding signal,[3]; [5],0.00208 ± 0.0003
same,peptide microarray binding signal,[3]; [6],0.00325 ± 0.00014
same,peptide microarray binding signal,[4]; [5],0.000966 ± 0.00022
same,peptide microarray binding signal,[4]; [6],0.00225 ± 0.00011
KRHRKVLRDNIQG [H4 16-28 K R H Rme2s Kme V L R D N I Q G],peptide microarray binding signal,"[1]; peptide modifications: H4R19me2s H4K20me1, binder concentration: 50 nM",0.00379 ± 5.5e-05
same,peptide microarray binding signal,"[1]; peptide modifications: H4R19me2s H4K20me1, binder concentration: 500 nM",0.00586 ± 0.00025
same,peptide microarray binding signal,"[2]; peptide modifications: H4R19me2s H4K20me1, binder concentration: 10 nM",0.0101 ± 0.00023
same,peptide microarray binding signal,"[2]; peptide modifications: H4R19me2s H4K20me1, binder concentration: 100 nM",0.0192 ± 0.00073
same,peptide microarray binding signal,[3]; [7],0.0013 ± 1.8e-05
same,peptide microarray binding signal,[3]; [8],0.002568 ± 2.3e-05
same,peptide microarray binding signal,[4]; [7],0.000831 ± 4.3e-05
same,peptide microarray binding signal,[4]; [8],0.001614 ± 1.6e-05
KRHRKVLRDNIQG [H4 16-28 K R H Rcit Kme3 V L R D N I Q G],peptide microarray binding signal,"[1]; peptide modifications: H4R19cit H4K20me3, binder concentration: 50 nM",0.0068 ± 9.7e-05
same,peptide microarray binding signal,"[1]; peptide modifications: H4R19cit H4K20me3, binder concentration: 500 nM",0.00848 ± 0.0011
same,peptide microarray binding signal,"[2]; peptide modifications: H4R19cit H4K20me3, binder concentration: 10 nM",0.0124 ± 0.00084
same,peptide microarray binding signal,"[2]; peptide modifications: H4R19cit H4K20me3, binder concentration: 100 nM",0.018 ± 0.0027
same,peptide microarray binding signal,[3]; [9],0.00832 ± 0.0026
same,peptide microarray binding signal,[3]; [10],0.00514 ± 0.0003
same,peptide microarray binding signal,[4]; [9],0.0039 ± 0.0016
same,peptide microarray binding signal,[4]; [10],0.00369 ± 0.00012
KRHRKVLRDNIQG [H4 16-28 K R H Rme K V L R D N I Q G],peptide microarray binding signal,"[1]; peptide modifications: H4R19me1, binder concentration: 500 nM",9.52e-05 ± 1e-06
same,peptide microarray binding signal,"[2]; peptide modifications: H4R19me1, binder concentration: 100 nM",0.000425 ± 4.9e-06
same,peptide microarray binding signal,[3]; [11],0.000113 ± 2.2e-06
same,peptide microarray binding signal,[4]; [11],1.51e-05 ± 1.7e-07
KRHRKVLRDNIQG [H4 16-28 K R H Rcit K V L R D N I Q G],peptide microarray binding signal,"[1]; peptide modifications: H4R19cit, binder concentration: 500 nM",0.000476 ± 2.1e-05
same,peptide microarray binding signal,"[2]; peptide modifications: H4R19cit, binder concentration: 100 nM",0.000283 ± 5.7e-06
same,peptide microarray binding signal,[3]; [12],9.44e-05 ± 2.1e-06
same,peptide microarray binding signal,[4]; [12],3.02e-05 ± 3.4e-07
KRHRKVLRDNIQG [H4 16-28 K R H Rme Kme2 V L R D N I Q G],peptide microarray binding signal,"[1]; peptide modifications: H4R19me1 H4K20me2, binder concentration: 50 nM",0.00404 ± 8.4e-05
same,peptide microarray binding signal,"[1]; peptide modifications: H4R19me1 H4K20me2, binder concentration: 500 nM",0.00943 ± 0.001
same,peptide microarray binding signal,"[2]; peptide modifications: H4R19me1 H4K20me2, binder concentration: 10 nM",0.00847 ± 0.00051
same,peptide microarray binding signal,"[2]; peptide modifications: H4R19me1 H4K20me2, binder concentration: 100 nM",0.0223 ± 0.0015
same,peptide microarray binding signal,[3]; [13],0.00219 ± 0.0001
same,peptide microarray binding signal,[3]; [14],0.002 ± 4.9e-05
same,peptide microarray binding signal,[4]; [13],0.00116 ± 9e-05
same,peptide microarray binding signal,[4]; [14],0.00254 ± 0.00041
